Compound activity as filed in PubChem.
In the library only some 2.6% were active in any assay of this set; here they are far more common.
AT treatment: potential ataxia-telangiectasia treatments restoring KAP-1 phosphorylation | F2112 A-T fibroblasts, KAP-1 phosphorylation AlphaLISA; neocarzinostatin DNA damage 30 min before lysis | hit rate 0.19% among 320,000 | Potency, µM (top dose mostly 57.5 µM), usual class: activators | AID 485349; note: nearly all actives have a fitted effect of over 45% in size
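ATM-like activity read as KAP-1 phosphorylation via AlphaLISA donor/acceptor antibody pairs after lysis and 6 hr at 25C. Cells were ATM-null patient fibroblasts (F2112, hTERT), dosed 60 min, then exposed to the DSB inducer NCS for 30 min.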
A549 viability: A549 cytotoxicity, counter-screen for Nrf2 inhibitors; Potency, µM (series often up to 46 µM), usual class: inhibitors; A549 ARE-Fluc cells, CellTiter-Fluor viability, 18-24 h; hit rate 0.16% among 390,000
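A549 ARE_Fluc cells in 5% FBS OPTI-MEM were exposed to compounds in concentration-response for 18-24 h at 37 deg C. Viability was read by CellTiter-Fluor fluorescence (Ex 405/Em 525) after 30 min, before the luciferase read.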
Nrf2 activator: Nrf2 pathway activation. AREc32 ARE-luciferase reporter (MCF7-derived line), luminescence, 24 h. AID 624171. hit rate 0.31% among 410,000. Potency, µM (series often up to 46.1 µM), actives largely listed as activators; note: nearly all actives have a fitted effect of over 65% in size
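Luminescent ARE reporter assay in AREc32_Fluc cells: overnight plating at 37 deg C, 24 hr compound incubation, Steady-Glo added, 30 min RT before reading.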
Nrf2 inh: blocks Nrf2 signaling. A549 ARE-Fluc reporter, luciferase luminescence, 18-24 h. Potency, µM (series often up to 46 µM), actives largely listed as inhibitors. hit rate 2.1% among 360,000. AID 504444; note: nearly all actives have a fitted effect of over 60% in size
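Nrf2 function is reported as luminescence of an ARE-controlled luciferase in A549 cells. Compounds were tested at several concentrations, and a CellTiter-Fluor read on the same wells flagged cytotoxicity.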
CCT modulator: modulators of cytosolic chaperonin (CCT/TRiC) activity | activity change, % (test concentration not listed), hits read low | hit rate 0.3% among 360,000 | purified chaperonin ATPase assay, HTRF ADP detection, 30 min; in the data active = activity change below about -30%
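ATPase activity: ADP formed was measured by HTRF Transcreener (665/615 nm ratio) after 30 min at 37 deg C with 10 uM ATP. Compounds screened at one 76 uM concentration against 40 or 20 nM TRiC in Tris pH 7.4/KCl/MgCl2/DTT buffer.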
TCR activator: activators of T cell receptors; 330,000 tested, under 10 active; primary human leukocytes, anti-CD3, IL-2 HTRF, 48 h; Potency, µM (doses to about 9.22 µM), hits mostly activators; AID 504894
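HTRF read-out of IL-2 secretion: europium cryptate donor excited at 320nm, d2 acceptor emission at 665nm. Cells were primary human leukocytes incubated 48 hr with compounds and a-CD3 beads, supplying TCR signal only.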
Each line names hits and unclear results; the compound was inactive in the other large screens. Unless noted, calls come from the whole dose curve; as a rule, active = well fitted curve in the direction sought with a large enough effect; inconclusive = small, poorly fitted or top-dose-only effect, or another doubt; inactive = no such curve, though single readings can be large; an effect the other way counts as inactive or inconclusive.

CCN(CC(=O)Nc1ccc(NC(C)=O)cc1)C(=O)/C=C/c1ccco1	none
CCOC(=O)c1c(C)nc2sc3c(=O)n(-c4ccc(C(C)=O)cc4)cnc3c2c1-c1ccc(Cl)cc1	Nrf2 inh 23µM
COc1ccc(-c2nn(-c3ccccc3)cc2C(=O)NC(=S)N2CCOCC2)cc1OC	Nrf2 inh inconclusive
CCOC(=O)c1c(NC(NC(C)=O)C(Cl)(Cl)Cl)sc2c1CCCC2 (stereo not given)	Nrf2 inh inconclusive
CC(C)[C@H]1C(=O)Nc2ccccc2N1C(=O)N[C@@H](Cc1ccccc1)C(=O)N[C@@H](Cc1ccccc1)C(=O)O	none
O=C(COC(=O)/C=C/c1ccccc1[N+](=O)[O-])NCc1ccco1	Nrf2 activator 14.1µM
COC(=O)C1=C(C)NC(=O)CC1c1cccc(Cl)c1Cl (stereo not given)	CCT modulator -30
Cc1ccc(S(=O)(=O)N(C)CCCC(=O)Nc2ccc(F)cc2)cc1	none
CCNc1nc2c(c(=O)n(C)c(=O)n2C)n1Cc1ccc(Cl)cc1	Nrf2 inh 9.2µM
Cc1ccc(N/C(C(Cl)=C(Cl)Cl)=C(/Cl)[N+](=O)[O-])c(C)c1	Nrf2 activator 22.4µM
CCCN1CNc2c(c(=O)[nH]c(=S)n2CCc2cccc(OC)c2)C1	Nrf2 inh inconclusive (no result: AT treatment, Nrf2 activator, CCT modulator, TCR activator)
CCN(CC)c1ccc(NS(=O)(=O)c2cc3[nH]c(=O)c(=O)[nH]c3cc2C)c(C)c1	none (no result: AT treatment, CCT modulator, TCR activator)
COc1ccc(N2C(=O)NC(NS(=O)(=O)c3ccc(NC(C)=O)cc3)(C(F)(F)F)C2=O)cc1 (stereo not given)	none
CC1=C(C(=O)OC2CCCCCC2)C(c2cccc(Cl)c2)CC(=O)N1 (stereo not given)	Nrf2 inh 16µM (no result: AT treatment, CCT modulator, TCR activator)
COc1ccccc1CNS(=O)(=O)c1ccc(-c2cc(C)no2)cc1	none
COC(=O)c1sc(-c2cccs2)cc1NC(=O)/C=C/C(=O)O	Nrf2 activator 16µM, CCT modulator -42
N#C/C(=C\c1ccc[nH]1)C(=O)Nc1ccccc1F	Nrf2 activator 11µM, Nrf2 inh inconclusive
Cc1ccc(N(C(=O)CNC(=O)c2ccco2)C(C(=O)NC2CCCCC2)c2cccnc2)cc1C (stereo not given)	none
O=C(Nc1ccccc1-c1nnc(SCc2ccc(Cl)cc2)o1)c1ccccc1	A549 viability inconclusive
Cn1cc(C(=O)c2ccc(Cl)cc2Cl)cc1C(=O)N/N=C(\N)COc1ccc(Cl)cc1Cl	A549 viability inconclusive, Nrf2 inh 21µM
CCc1nnc(NC(=O)CSc2nnc(-c3ccccc3O)o2)s1	Nrf2 inh inconclusive, CCT modulator -56
CC[C@]12c3[nH]c4cc(-c5ccco5)ccc4c3CCN1C(=O)[C@@H](CC(=O)NCCCN(C)C)C[C@@H]2C(=O)N1CCN(C(=O)C2CC2)CC1	none
COc1ccccc1NC(=O)C(=O)N1N=C(C(C)C)CC1(O)C(F)(F)F (stereo not given)	Nrf2 inh 23µM (no result: TCR activator)
CCOc1ccc(Nc2oc(-c3cccs3)nc2C#N)cc1	Nrf2 inh 16µM (no result: AT treatment)
Cc1cc(O)c(C(=O)/C=C/c2cccc([N+](=O)[O-])c2)c(=O)o1	Nrf2 activator 22µM
C=CCC[C@H](Cc1ccc(F)cc1)C(=O)OC[C@@H](Cc1c[nH]c2ccccc12)NC(=O)[C@H](CC=C)CC(=O)N(CCO)Cc1ccccc1	A549 viability inconclusive, Nrf2 inh 21µM
Cc1cc(C(=O)CSc2nc(N)cc(N)n2)c(C)n1CCc1ccc(F)cc1	Nrf2 inh 15µM
COc1ccc(CCNC(=O)CSc2ccc3nnc(CCNC(=O)c4ccc(C)cc4)n3n2)cc1OC	none (no result: AT treatment)
CCCn1c2ccccc2c2cnn(CC(=O)NCCc3ccc(OC)cc3OC)c(=O)c21	none (no result: AT treatment, CCT modulator, TCR activator)
CCCCc1nnc(NC(=O)Cc2ccc(S(=O)(=O)N3CCOCC3)s2)s1	none (no result: TCR activator)
CCOC(=O)c1ccccc1NC(=O)c1cccs1	none
O=C(/C=C\c1cccs1)c1c(O)ccc2ccc(=O)oc12	Nrf2 activator 11µM
Cc1cc2c(s1)c1cnn(Cc3ccccc3Cl)c(=O)c1n2C	none (no result: AT treatment, Nrf2 activator, CCT modulator, TCR activator)
Cc1ccccc1C(=O)Nc1cccc(NC(=O)c2cccnc2)c1	none
O=C(c1ccco1)N1CCN(c2ncnc3c2[nH]c2ccc(Br)cc23)CC1	Nrf2 inh 8.2µM
